High-throughput results (PubChem BioAssay)
An excerpt weighted towards active compounds, which were near 4.2% of everything screened.
ClpP mod – qHTS Assay for Activators of ClpP | AID 651965, 2013 | 340,000 tested, 1.9% active | Potency, µM (top dose mostly 57.5 µM), inactives show at the top dose activity change, negative = active | purified B. subtilis ClpP, FRET peptide cleavage, 20 min; active means well fitted falling curve with a large enough effect; inconclusive means small, poorly fitted or top-dose-only effect; inactive means no such curve, though single readings can be large or run the other way; further: potency means the concentration at half of the fitted maximal effect; the source files actives as falling curves though it sought activators and does not explain the sign; nearly all actives have a fitted effect of over 65% in size
Target sequence (P80244 whole entry, looked up): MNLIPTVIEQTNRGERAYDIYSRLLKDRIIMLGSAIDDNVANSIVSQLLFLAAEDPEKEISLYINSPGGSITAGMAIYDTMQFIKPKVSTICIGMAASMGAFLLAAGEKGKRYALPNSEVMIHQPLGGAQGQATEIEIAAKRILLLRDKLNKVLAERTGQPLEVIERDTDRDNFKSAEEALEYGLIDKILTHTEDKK
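ClpP 10 microg/mL final, pH 8 Tris/KCl buffer with BSA, glycerol, Tween-20; compound pinned in; FRET-FV substrate; RT 20 min; Ex320/Em430; ΔFRET vs ADEP 5.8 microM, DMSO, no enzyme.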
uPA surface inh – inhibitors of cell surface uPA generation. Potency, µM (highest dose often 38.3 µM), for inactives: top-dose activity change, negative = inhibition, actives largely listed as inhibitors. 330,000 tested, 0.31% active. AID 540303. cell surface uPA generation assay, qHTS; active means well fitted inhibition curve with a large enough effect; inconclusive means small, poorly fitted or top-dose-only effect; inactive means no such curve, though single readings can be large or run the other way; tested in mouse RAW 264.7 cells; further: potency means the concentration at half of the fitted maximal effect; on the % scale 0 is the no-effect control and ±100 the full control effect; nearly all actives have a fitted effect of over 55% in size
TCR activator – T cell receptor activation | primary human leukocytes, anti-CD3, IL-2 HTRF, 48 h | Potency, µM (series often up to 9.22 µM), without a hit: top-dose activation of IL-2 secretion, hits mostly activators | AID 504894 | 330,000 tested, under 10 active; further: % of control where 0% means no effect
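Activity was scored as IL-2 release from primary human leukocytes given only a TCR signal (a-CD3 beads) plus compound for 48 hr. Detection used a two-antibody HTRF format read at 665nm.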
Sfp PPTase inh – Sfp phosphopantetheinyl transferase inhibition. Biochemical Sfp PPTase activity, qHTS. Potency, µM, for the others: largest response in the series, negative = inhibition, hits mostly inhibitors. 310,000 tested, 3.5% active;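 further: the enzyme is Sfp with the accession as filed and its product quenches rhodamine fluorescence; potency means the concentration at half of the fitted maximal effect; 0% = enzyme reaction without inhibitor and -100% = no enzyme wells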
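Sfp 15 nM + cpd, 15 min RT; start w/ rhodamine-CoA 5 uM, BHQ-2-YbbR 12.5 uM (final); 50 mM Hepes pH 7.6, 10 mM MgCl2, 0.01% NP-40, 0.01% BSA; read 525/598 nm at 0 and 30 min.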
* = called active by the depositor; [ ] = remark or other dose. Unless noted, the call rests on the fitted dose curve; in most records, active means well fitted curve in the direction sought with a large enough effect; inconclusive means small, poorly fitted or top-dose-only effect, or another doubt; inactive means no such curve, though single readings can be large; an effect the other way counts as inactive or inconclusive.

Screening Cc1ccc(F)cc1C(=O)N1CCCCC1c1cc(C(=O)Nc2cccc(C#N)c2)no1 (centres undefined) returned ClpP mod -2%.
Nc1nonc1-c1nc2ccccc2n1CC(=O)N1CCCCC1 was read as ClpP mod -1%, uPA surface inh 9%, TCR activator -3% and Sfp PPTase inh 16%.
O=C(/C(C=Nc1ccc(F)cc1)=C(/O)c1ccco1)C(F)(F)F was read as ClpP mod 25µM*, uPA surface inh -5%, TCR activator 6%[46.1 µM] and Sfp PPTase inh 2%.
CCOc1ccc(N2CC(=O)SC2=S)cc1 was read as ClpP mod 1%, uPA surface inh -5%, TCR activator -2% and Sfp PPTase inh 1%.
`CCCCCN1CC(=O)N2Cc3[nH]c4ccccc4c3C[C@H]2C1=O` gave uPA surface inh -7%, TCR activator -3% and Sfp PPTase inh 16%.
CCOc1ccc(CN(CCc2ccc3c(c2)OCO3)Cc2cc(OC)c(OC)cc2OC)cc1 was read as ClpP mod -2%.
For CCCCCc1cc(=O)oc2c(C(CCN3CCCCC3)c3cc(OC)c(OC)c(OC)c3)c(OC)cc(OC)c12 (centres undefined) the results were ClpP mod -8%, uPA surface inh -13%, TCR activator -5% and Sfp PPTase inh 79µM*.
`COc1cccc(NC(=O)c2ccc(-c3ccc([N+](=O)[O-])cc3)o2)c1` gave uPA surface inh -5% and Sfp PPTase inh 20µM*.
`COc1ccc(-c2ccc([C@H]3[C@@H]4C=CCC[C@@]4(C)C(=O)N3Cc3ccccc3)c(F)c2)cc1` gave ClpP mod inconclusive, uPA surface inh inconclusive, TCR activator -5% and Sfp PPTase inh 32µM*.
Screening Cc1ccc(NC(=O)CNCCCN2CCOCC2)cc1S(=O)(=O)N1CCCCC1 returned ClpP mod -3%, uPA surface inh 0%, TCR activator -5% and Sfp PPTase inh 79µM*.
Screening CN(C)c1ccc(N/C=C/C(=O)C(C)(C)C)cc1 returned ClpP mod -3%, uPA surface inh -5%, TCR activator 10% and Sfp PPTase inh 50µM*.
CCCCNC(=S)N1CCN(CC)CC1 was read as uPA surface inh -7%, TCR activator -1% and Sfp PPTase inh -28%.
`Cc1cc(-c2ccc(N=Nc3c(S(=O)(=O)O)cc4cc(S(=O)(=O)O)cc(N)c4c3O)c(C)c2)ccc1N=Nc1c(S(=O)(=O)O)cc2cc(S(=O)(=O)O)cc(N)c2c1O` gave Sfp PPTase inh 11µM*.
`Cc1nc(N2CCN(Cc3ccc4c(c3)OCO4)CC2)c2cc(-c3ccccc3)sc2n1` gave uPA surface inh -6%, TCR activator 3% and Sfp PPTase inh inconclusive.
Screening COCCNC(=S)c1ccc(Br)cc1 returned ClpP mod 1%, uPA surface inh -18%, TCR activator -2% and Sfp PPTase inh 45µM*.
Screening O=C(NCc1n[nH]c(=S)n1-c1cccc(Cl)c1)c1cccs1 returned uPA surface inh -1%, TCR activator -1% and Sfp PPTase inh 12%.
C#CCOCCOCCOCCNc1nc(N2CCN(C(=O)[C@H](Cc3cc4ccccc4[nH]3)n3cc([C@@H](N)Cc4ccc(O)cc4)nn3)CC2)nc(N2CCN(C(=O)[C@H](Cc3cc4ccccc4[nH]3)n3cc([C@@H](N)CC(C)C)nn3)CC2)n1 was read as ClpP mod -15%, uPA surface inh 5%, TCR activator -1% and Sfp PPTase inh 56µM*.
Screening COc1ccccc1C(c1nnnn1C(C)(C)C)N1CCN(C(=O)c2ccco2)CC1 (centres undefined) returned ClpP mod -3%, uPA surface inh -4%, TCR activator -4% and Sfp PPTase inh 5%.
Screening CCOc1ccc(NC(=O)C(c2ccccn2)N(C(=O)CCl)c2ccc(OC)cc2)cc1 (centres undefined) returned ClpP mod 0%, uPA surface inh -5%, TCR activator -7%[46.1 µM] and Sfp PPTase inh 14µM*.
CC(C)CC(=O)/C(=C/c1ccc(N(C)C)cc1)n1cncn1 was read as ClpP mod 0%, uPA surface inh -4%, TCR activator 6% and Sfp PPTase inh 10%.
`O=S(=O)(c1cccc(F)c1)N1CCN(C(=S)NCC2CCCO2)CC1` (centres undefined) gave ClpP mod -1%, uPA surface inh 8%, TCR activator 1% and Sfp PPTase inh 2%.
For CC(C)(C)NC(=O)/C(=C\c1ccco1)NC(=O)c1cccs1 the results were ClpP mod -1%, uPA surface inh -2%, TCR activator -9%[46.1 µM] and Sfp PPTase inh -8%.
For OCC[C@@H]1NCc2cc(CO)cc(-c3ccccc3)c21 the results were ClpP mod -1%, uPA surface inh 23% and TCR activator -8%.
Screening Cc1ccc(C2=NN(CCC(=O)NCc3ccc4c(c3)OCO4)C(=O)CC2)cc1 returned ClpP mod 7.9µM*, uPA surface inh -2%, TCR activator -8% and Sfp PPTase inh 14%.
`COc1ccc(-n2ncc3c(N(C)C4CCCCC4)ncnc32)cc1` gave ClpP mod 4%, uPA surface inh inconclusive, TCR activator -3% and Sfp PPTase inh -27%.
